High-throughput results (PubChem BioAssay)
These entries were drawn from the full list.
aSyn 5UTR act: Activators via SNCA 5'UTR binding, MLPCN | alpha-synuclein 5'UTR reporter, activators screen | activity score, % (tested at 7.5 µM), hits read low | hit rate 7.1% among 300,000; in the data active = activity score below about -60%
Numbers stand for hits; n = inactive.

SMILES | aSyn 5UTR act
Cc1ccc(C(=O)NC(=S)N(C)C2CCCCC2)cc1 | -84.0
Cc1cc(C(=O)Nc2ccccc2)oc(=O)c1 | -85
CC(=O)Nc1cccc(NC(=O)c2cc(-c3cccnc3)nc3ccc(Br)cc23)c1 | -62.4
O=[N+]([O-])c1ccc(-c2cn(-c3ccccc3)c(=S)[nH]2)cc1 | -100.6
Cc1[nH]c2ccc(C(=O)NC3CCC(C)CC3)cc2c1C (stereo not given) | -147.6
Nc1c(C(=O)Nc2ccc3c(c2)OCCO3)nnn1Cc1ccc(Cl)cc1 | -212
Nc1ccccc1C(=O)Nc1nccs1 | -103
O=C(Cc1ccccc1)Nc1ccc(-c2nnc(-c3ccco3)o2)cc1 | -76.9
Cc1ccc(C(=O)Nc2ccc(NC(=O)c3ccco3)c(C)c2)cc1 | -67.5
COC(=O)c1ccc(CSC2=NCCS2)cc1 | -83
O=c1nc2c(-c3ccccc3F)n[nH]n2c2ccccc12 | -145.8
Cc1ccc(NC2=CC(=O)C(=O)c3ccccc32)cc1 | n
COc1ccc(Oc2nccc(-c3ccccc3)c2C#N)cc1 | -185.4
COc1ccc2cc(C3OCCO3)c(Cl)nc2c1 | -108.4
Cc1cccc(Nc2nc(-c3sc(C)nc3C)cs2)c1 | -149
COc1cccc(C(=O)Nc2ccc(C3CC3(Cl)Cl)cc2)c1 (stereo not given) | -169
CCCCN1C(=O)/C(=C2\SC(N3CCCCC3)=NC2=O)c2ccccc21 | -149
CNC(=O)c1ccc(NC(=O)/C=C/c2cccc(F)c2)cc1 | -98
OCCN(CCO)CC(O)COc1ccc(C23CC4CC(CC(C4)C2)C3)cc1 (stereo not given) | n
Cn1c(CN2CCCCC2)nc2cc(NC(=O)c3cccc(Br)c3)ccc21 | -98.8
COc1ccc(C2=NN(S(C)(=O)=O)C(c3cccs3)C2)cc1 (stereo not given) | -95
COc1cccc(/C=N/Nc2ccc(Cl)nn2)c1OC | -155.4
COc1cc(C(=O)N/N=C/c2ccsc2C)cc(OC)c1OC | n
CCCCN1C(=O)CC(Nc2ccc(CC)cc2)C1=O (stereo not given) | -125.1
COC(=O)c1cccc(Nc2ncnc3ccc(C)cc23)c1 | -88.1
SMILES | aSyn 5UTR act
CN(C)CCOc1nc(-c2ccccc2)nc2c1oc1ccccc12 | -88
Cc1c(C(=O)Nc2cccnc2)oc2ccc(Br)cc12 | -246.2
O=C(NC(=Nc1nc2ccccc2o1)NC(=O)c1ccccc1)c1ccccc1 | -104.5
CCOc1ccc(C(=O)c2cc([N+](=O)[O-])ccc2N2CCOCC2)cc1 | n
O=c1cc(-c2ccccc2Cl)oc2c(Br)ccc(O)c12 | -130
COc1ccc(-c2coc3cc(OC)cc(OC)c3c2=O)cc1 | -166.2
CCCCCCc1cc2cc(C(=O)Nc3ccccc3)c(=O)oc2cc1O | n
CCOC(=O)c1sc(=NC(=O)/C=C/c2ccccc2)n(C)c1C | -111.2
CN1CCN(C(=O)c2ccc(COc3ccc(C(C)(C)C)cc3)o2)CC1 | -99
COC(=O)C1=C(O)/C(=C\c2cc(C)n(-c3ccccc3C)c2C)N=C1C | -81.7
CCOc1ccc(N(CC(=O)Nc2ccc(C)c(C)c2)S(C)(=O)=O)cc1 | -171.1
COc1ccc2cc(C(=O)C3CCCN(C(=O)CCc4cnn(C)c4)C3)ccc2c1 (stereo not given) | -82
O=C(CCSc1ccccc1)Nc1nc2c(s1)CCCC2 | -86
C/C(=N\OCC(=O)NCC(F)(F)F)c1cc2ccccc2o1 | -75.6
O=C(/C=C/c1ccc(N2CCC(c3ccccc3)=N2)cc1)c1ccccc1 | -67
Cc1nc(NC(=O)CN2CCOCC2)sc1-c1ccccc1 | -74.2
O=C(c1cc(-c2ccc(F)cc2)on1)N1CCCc2ccccc21 | -62.1
CC(C)/C=N/Nc1nc(-c2ccc(Br)cc2)cs1 | -141.3
COCC(=O)Nc1nc(-c2ccccc2)ns1 | -78
Cc1ccc(Cn2c(O)c(N=NC(=S)Nc3ccccc3F)c3cc(S(=O)(=O)N4CCOCC4)ccc32)cc1 | n
COc1ccc(C(=O)CC(=O)c2ccccc2O)cc1 | -218.0
c1ccc(-n2ncc3c(NCc4cccs4)ncnc32)cc1 | -162
COc1ccccc1Nc1nc(-c2cccc([N+](=O)[O-])c2)cs1 | -77.2
CCc1ccc(CNC(=O)Cc2ccc(NC(=O)C3=C(C)OCCS3)cc2)cc1 | n
COCCN(C(C)=O)c1nnc(-c2ccccn2)s1 | -65.5
SMILES | aSyn 5UTR act
CCOc1ccc(OCCN2C(=O)c3ccccc3C2=O)cc1 | -94.5
CCOC(=O)c1ccc(NC(=O)C2CCCN(c3cnccn3)C2)cc1 (stereo not given) | -88.4
COc1ccc(NC(=O)Nc2ccc3nonc3c2)cc1 | -150
COc1ccccc1/C=C/C(=O)Nc1ccc2c(c1)OCCO2 | -145.5
O=[N+]([O-])c1cccc(-c2ccc(/C=N/Nc3nc(N4CCCCC4)nc(N4CCCCC4)n3)o2)c1 | n
CCOc1ccc(N=C(C)C2=C(O)c3ccccc3C2=O)cc1 | -122.7
COc1cccc(-n2ccnc2SCC(=O)Nc2nccs2)c1 | -73.1
CC(=O)Nc1ccc(Nc2nc(-c3sc(C)nc3C)cs2)cc1 | -77
CCC(=O)Nc1ccccc1C(=O)C(=O)Nc1ccccc1 | -69.5
Cc1ccc(NC(=O)c2ccc3c(c2)CCN3S(C)(=O)=O)cc1C | -111.6
O=C(N/N=C/C(Br)=C/c1ccccc1)c1cc(-c2ccco2)[nH]n1 | -62
Cc1nc(/N=C(\N)Nc2ccccc2)nc2ccccc12 | -132.7
Fc1ccc2nc(Nc3ccccc3)sc2c1 | -172
CC(C)(C)n1cnc2cc(NCc3ccc(Br)cc3)ccc21 | -92
Nc1c(C(=O)Nc2cccc(F)c2)nnn1-c1cccc(C(F)(F)F)c1 | -155
Cc1cc(NC(=O)COc2ccc(C)c(C)c2)no1 | -61.7
O=C(N/N=C/c1ccc(OC(=O)c2cccs2)cc1)c1cccc(F)c1 | -97
Cc1ccc2c(CC(=O)Nc3ccc(N4CCN(C)CC4)cc3C)coc2c1 | -68
Clc1ncccc1-c1nc2ccccc2s1 | -148.7
CCOC(=O)c1c(C)c(C(=O)NCCc2ccccc2)c(C)n1C | -80.4
Cc1c(C(=O)N2c3ccccc3CC2C)oc2ccccc12 (stereo not given) | -76.3
Cc1ccc(C(=O)C(C(=O)/C=C/c2ccccc2)=C2SCCCS2)cc1 | -102.2
Oc1[nH]c2ccccc2c1C=Nc1ccc2c(c1)OCO2 | -285
O=C(NCc1ccccc1Cl)c1ccc2ccccc2n1 | -120.8
Cc1ccc(NC(=O)Nc2cccnc2)cc1Cl | -110.9
SMILES | aSyn 5UTR act
O=C(CSc1cccs1)Nc1ccc2ccccc2c1 | -126
O=C(Nc1nc2ccccc2[nH]1)c1ccc(Br)o1 | -132
C=CCn1c(SCC(=O)c2[nH]c(C)c(C(=O)OCC)c2C)nc2scc(-c3ccc(OC)c(OC)c3)c2c1=O | n
Cc1cccc(NC(=S)N/C(=N/S(=O)(=O)c2ccccc2)c2ccccc2)c1 | -103.4
C/C(=N\NC(=O)c1ccn(C)n1)c1ccc(NC(=O)c2cccc(F)c2)cc1 | -86
CN1/C(=C/C(=O)c2nc(S(C)(=O)=O)ncc2Cl)C(C)(C)c2ccccc21 | n
O=C(Nc1ccc(Cl)c(Cl)c1)c1ccncc1 | -149.0
Cc1ccc(NC(=O)C(=O)N2CCCC2)cc1Cl | -107
CCN1CCN(c2cc(C)c3cc(NC(=O)CCC(=O)N4CCN(c5ccccc5OC)CC4)ccc3n2)CC1 | -62
COc1ccccc1NC(=O)CSc1nnc(-c2ccccc2)o1 | -89.9
O/N=C/c1ccc(OCc2ccccc2)c(Br)c1 | -142
CC(C)N1C(=O)CN(C2CCCCCC2)C(=O)C1c1ccccc1F (stereo not given) | -140
O=C1N=C(N2CCOCC2)S/C1=C/c1cc2c(cc1[N+](=O)[O-])OCO2 | -67.3
CC(=O)Nc1cccc(C(=O)NCCc2ccco2)c1 | -75.7
CC[n+]1c(/C=C/N(C)c2ccccc2)n(-c2ccccc2)c2ccc(-c3nc4ccccc4s3)cc21 | n
Cc1cc(C(=O)NC2CCCCC2)c(C)n1-c1ccc(F)cc1 | -174
